This note sets out measurements from PubChem BioAssay (NCI).

This is part of a sample that, as a whole, favours compounds with a hit. Of some 83,000 tested, about 20% had one in any assay.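 Results are percent growth after 48 hours of single-concentration exposure. 100 means growth as in untreated cells, lower positive values show inhibition; negative values down to -100 show cell death.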 A number with no mark means an inactive call. Activity calls are given as the source filed them. How the source made its calls: active means growth percent below 10; inactive means the rest.

One assay concerns SK-OV-3 ovarian. In words: NCI-60 one-dose screen, 48 h (100 = growth as untreated, 0 = no growth, -100 = all killed). The following applies: 10 µM.
Take `Cn1cc(-c2cc(N)n3nc(-c4c[nH]c5ccc(Br)cc45)cc3n2)c2cc(Br)cnc21`: the growth was -55.9% (active). On to `CC(=O)Nc1ccc(-n2cnc3cc(-c4ccc(NS(C)(=O)=O)cc4)ccc32)cc1`, for which the growth is 87.9%. In the case of `COc1ccccc1C(=O)NNC(=O)CSc1nc2c(c(=O)[nH]1)CCCC2`, the growth is 94.1%. The same measure, in the same setting: for `O=c1[nH]c2ccccc2cc1CSc1ccc(Nc2nccc(-c3ccc(C(F)(F)F)cc3)n2)cc1` the value was 79.5%; for `COc1cnc2c(c1)C(=O)c1c-2n(CCCNCCO)c(=O)c2cc(OC)c(OC)cc12`, 7.28% (active); for `C/C(=N\N=C\c1ccc(Cl)c([N+](=O)[O-])c1)c1ccc2c(c1)Nc1ccccc1S2`, 94.8%.

A further assay has as its system IGROV1 ovarian. Described as above. The following applies: 10 µM.
Consider `C#CCNC(=O)CCC(=O)OC[C@]12CC[C@@H](C(=C)C)[C@@H]1C1CC[C@@H]3[C@@]4(C)CCCNC(C)(C)[C@@H]4CC[C@@]3(C)[C@]1(C)CC2` (stereo partly specified), for which the growth was -3.31% (active). Still for that read-out and setting: then `Cc1ccc(-c2nc(Nc3ccc(S(N)(=O)=O)cc3)c3ccccc3n2)cc1`, with 66.7%.

`N#Cc1ccc(-c2nn(-c3ccc(C(=O)O)cc3)cc2CNc2cccc(Br)c2)cc1`: the growth is 79%.

As for `Cc1noc2c(Cc3ccc([N+](=O)[O-])cc3)nn(CC(=O)N/N=C/c3ccc(Br)cc3)c(=O)c12`, the growth was 95.9%. On to `Cc1ccc(/C=C/C(=O)c2ccc(NC(=O)CSc3nnc(-c4c[nH]c5ccccc45)n3-c3ccccc3)cc2)c(C)c1`, for which the growth is 66.8%. The same measure, in the same setting: for `O=C1c2ccccc2C(=O)c2c1c(C(=O)c1ccc(Cl)cc1)n1c2ccc2c3ccccc3ccc21` the value was 105%. The same measure, in the same setting: then `COc1ccc(C(=O)Nc2sc3c(c2C#N)CCC(=O)C3)cc1C(F)(F)F`, with 13.7%. Still for that read-out and setting: then `COc1ccc(C2NC(=S)NC(C)=C2C(=O)OC(C)C)cc1OC` (stereo unspecified), with 109%; and `COc1ccc(OC)c(/C=N/NC(=O)c2ccc3nc(-c4ccc(Cl)cc4)[nH]c3c2)c1`, with 92.2%; and `Nc1nc(Nc2ccc(Cl)cc2)n(Cc2cccc(Br)c2)n1`, with -5.03% (active).

Turning to `O=C(CSc1nnc(-c2ccc3nc(-c4ccc(Cl)cc4)[nH]c3c2)o1)Nc1ccc(Br)cc1`, the growth was 23.2%. Same read-out and setting: then `COc1cc2c(cc1OC)CN(CCCCOc1cc(O)c3c(=O)cc(-c4ccccc4)oc3c1)CC2`, with 95.8%; and `O=C(CSc1nnc(-c2c[nH]c3ccccc23)n1-c1ccccc1)c1ccc(Br)cc1`, with 64.1%. For `Cc1ccc(/C=C/C(=O)c2ccc(NC(=O)CSc3nnc(-c4c[nH]c5ccccc45)n3-c3ccccc3)cc2)cc1`, the growth is 93.1%. Same read-out and setting: for `CC1=C(c2cc(-c3ccc(Cl)cc3)c(C#N)c(N)n2)C(c2ccccc2)NC(=S)N1` (stereo unspecified) the value was 65.7%; for `COc1ccc(-c2cc(-c3cc(C(=O)c4ccccc4)n4ccc(C)cc34)nc(N)c2C#N)cc1`, 79.1%.

In the case of `COc1cc2c3c(n(CCCNCCO)c(=O)c2cc1OC)-c1nc2c(cc1C3=O)OCO2`, the growth was 12.4%. In the case of `COc1ccc(/C=C/C(=O)c2ccc(N3CCN(C)CC3)cc2)c(C(F)(F)F)c1`, the growth was 55%. For `Cn1cc(/C=N/Nc2cccc(Cl)n2)c2ccccc21`, the growth is 46.1%. Still for that read-out and setting: then `COc1ccc(C(=O)CSc2nnc(-c3c[nH]c4ccccc34)n2-c2ccccc2)cc1`, with 60.5%; and `N#Cc1c(NC(=O)c2ccc(C(F)(F)F)c(Cl)c2)sc2c1CCC(=O)C2`, with -35.3% (active); and `COc1cc(/C=C/C(=O)c2ccc(NC(=O)CSc3nnc(-c4c[nH]c5ccccc45)n3-c3ccccc3)cc2)cc(OC)c1OC`, with 48.8%. The same measure, in the same setting: then `O=C(Nc1cccc([N+](=O)[O-])c1)Nc1cccc([N+](=O)[O-])c1`, with 88.6%; and `COc1cc(NC(=O)CSc2nnc(-c3ccc4nc(-c5ccc(Cl)cc5)[nH]c4c3)o2)cc(OC)c1OC`, with 73.8%. In the case of `O=S(=O)(Nc1ncccn1)c1ccc(-n2c(-c3ccc(Br)cc3)nc(-c3ccccc3)c2-c2ccccc2)cc1`, the growth is 51.6%. Consider `CCN1CCN(Cc2ccc(C(=O)Nc3cccc(-c4cn(-c5ccc6oc(=O)ccc6c5)nn4)c3)cc2C(F)(F)F)CC1`, for which the growth is -100% (active).

`Cc1cc(=O)oc2cc(OCCCCOc3ccc(/C=C/C(=O)Nc4ccc(F)c(Cl)c4)cc3)ccc12`: the growth is 109%. On the same count and under the same terms, then `Cc1cc(C)nc(/N=C(\N)Nc2ccc(S(=O)(=O)Nc3nc(C)cc(C)n3)cc2)n1`, with 106%. `Cc1cccc(-c2nc(Nc3ccccc3C(=O)O)c3ccccc3n2)c1`: the growth was 59.2%. Still for that read-out and setting: for `C=C1CCC2C3(C)COC(c4cccc(F)c4)OC3CCC2(C)C1CC(O)C1=CCOC1=O` (stereo unspecified) the value was 61.1%.

For `CC1CC(c2ccc(N(C)C)cc2)=NN1c1nc(O)c(C2=c3cc(Br)ccc3=NC2=O)s1` (stereo unspecified), the growth is 110%. Same read-out and setting: then `C/C(=N\NC(N)=S)c1ccc(Nc2nc(SC(C)C)nc(-c3ccccc3)c2C#N)cc1`, with 81.3%.

For the compound `O=c1c2ccccc2nc(COc2ccccc2)n1/N=C/c1ccc(N2CCCC2)cc1`, the growth was 97.2%.

For `CN1CCN(Cc2ccc(NC(=O)c3cncc(C#Cc4cnc5ccc(N[C@H]6CCOC6)nn45)c3)cc2C(F)(F)F)CC1`, the growth was -74.6% (active). Consider `Cn1cc(-c2cc(N)n3nc(-c4c[nH]c5ccc(Br)cc45)cc3n2)c2cc(Br)cnc21`, for which the growth is -21.6% (active). On the same count and under the same terms, for `CC(=O)Nc1ccc(-n2cnc3cc(-c4ccc(NS(C)(=O)=O)cc4)ccc32)cc1` the value was 36.4%; for `COc1ccccc1C(=O)NNC(=O)CSc1nc2c(c(=O)[nH]1)CCCC2`, 92.5%. Still for that read-out and setting: then `O=c1[nH]c2ccccc2cc1CSc1ccc(Nc2nccc(-c3ccc(C(F)(F)F)cc3)n2)cc1`, with 35.7%. On the same count and under the same terms, for `COc1cnc2c(c1)C(=O)c1c-2n(CCCNCCO)c(=O)c2cc(OC)c(OC)cc12` the value was 27.2%.

Take `C/C(=N\N=C\c1ccc(Cl)c([N+](=O)[O-])c1)c1ccc2c(c1)Nc1ccccc1S2`: the growth is 60.3%.
